This is an account of results in PubChem BioAssay (EPA / NIEHS).

For orientation: AC50 means the concentration at which the activity in the assay is half-maximal.

Conditions in all cases: mRNA level, 48 h; actives raise or lower the signal
Read-out in test [1]: Bcl-2 (BAX) gene, BAX (gene 581)
In words: LTEA_HepaRG_BAX: Life Technologies and Expression Analysis (LTEA) Assay for Bcl-2 (BAX) gene using HepaRG (AID 2283470). A digest of the protocol:
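Human HepaRG cells treated in duplicate for 48 h across eight concentrations (max 100 uM, 0.5% DMSO); BAX expression measured by qRT-PCR.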

Read-out in test [2]: adenosine kinase (ADK) gene, ADK (gene 132)
As to the kind of experiment: LTEA_HepaRG_ADK: Life Technologies and Expression Analysis (LTEA) Assay for adenosine kinase (ADK) gene using HepaRG (AID 2283471). A digest of the protocol: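 HepaRG (human liver), 48 h chemical exposure, 8-pt half-log series, top 100 uM, 0.5% DMSO vehicle. Readout: ADK mRNA by qRT-PCR vs housekeeping genes; bidirectional curve fit relative to DMSO baseline.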

Read-out in test [3]: Alpha-fetoprotein (AFP) gene, AFP (gene 174)
As to the kind of experiment: LTEA_HepaRG_AFP: Life Technologies and Expression Analysis (LTEA) Assay for Alpha-fetoprotein (AFP) gene using HepaRG (AID 2283472). A digest of the protocol:
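Measures AFP mRNA change in HepaRG after 48 h chemical exposure (8 half-log concentrations, highest 100 uM, 0.5% DMSO). Fold change relative to DMSO, fitted in both directions.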

Read-out in test [4]: BCL2L11 (gene 10018)
In words: LTEA_HepaRG_BCL2L11: Life Technologies and Expression Analysis (LTEA) Assay for Bcl-2 (BCL2L11) gene using HepaRG (AID 2283473). A digest of the protocol: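 HepaRG, 48 h exposure, 8-pt half-log series from 100 uM in 0.5% DMSO, duplicates; qRT-PCR (Fluidigm TaqMan) for BCL2L11, housekeeping-normalized; bidirectional curve fit relative to DMSO baseline.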

Read-out in test [5]: Apolipoprotein A-V (APOA5) gene, APOA5 (gene 116519)
As to the kind of experiment: LTEA_HepaRG_APOA5: Life Technologies and Expression Analysis (LTEA) Assay for Apolipoprotein A-V (APOA5) gene using HepaRG (AID 2283474). A digest of the protocol: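 HepaRG, 48 h chemical exposure in serum-free induction medium, 8-pt half-log series (top 100 uM), 0.5% DMSO vehicle, duplicates. Readout: APOA5 mRNA by qRT-PCR, housekeeping-normalized; bidirectional fit vs DMSO baseline.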

Read-out in test [6]: Apoptosis regulator Bcl-2 (Homo sapiens) (UniProt P10415)
As to the kind of experiment: LTEA_HepaRG_BCL2: Life Technologies and Expression Analysis (LTEA) Assay for Bcl-2 gene using HepaRG (AID 2283475). A digest of the protocol: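 Each chemical was tested in duplicate on HepaRG cultures held in serum-free induction medium for 48 h, highest concentration 100 uM with half-log dilutions. Transcript levels came from multiplexed qRT-PCR, normalised to housekeeping genes; activity was scored in either direction relative to DMSO.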

Read-out in test [7]: Bcl-2 (BID) gene, BID (gene 637)
In words: LTEA_HepaRG_BID: Life Technologies and Expression Analysis (LTEA) Assay for Bcl-2 (BID) gene using HepaRG (AID 2283476). A digest of the protocol: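 Assay used HepaRG hepatic cells treated 48 h in serum-free medium with half-log dilutions from 100 uM. Endpoint: BID mRNA, qRT-PCR, normalized to ACTB/GAPDH/POLR2A.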

Read-out in test [8]: Caspase-3 (Homo sapiens) (UniProt P42574)
In words: LTEA_HepaRG_CASP3: Life Technologies and Expression Analysis (LTEA) Assay for cysteine-aspartic acid protease (CASP3) using HepaRG (AID 2283477). A digest of the protocol:
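HepaRG, 48 h exposure, 8 conc. (top 100 uM, half-log steps, duplicate), 0.5% DMSO vehicle; qRT-PCR of CASP3 transcript, housekeeping-normalised (ACTB/GAPDH/POLR2A); bidirectional curve fit vs DMSO baseline.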

Read-out in test [9]: Cytochrome P450 (CYP24A1), CYP24A1 (gene 1591)
In words: LTEA_HepaRG_CYP24A1: Life Technologies and Expression Analysis (LTEA) Assay for Cytochrome P450 (CYP24A1) using HepaRG (AID 2283478). A digest of the protocol:
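qRT-PCR read-out: CYP24A1 transcript levels normalized to three housekeeping genes, bidirectional curve fits against 0.5% DMSO baseline. Human HepaRG cells treated 48 h with chemicals at eight concentrations from 100 uM in half-log steps.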

Read-out in test [10]: Cytochrome P450 (CYP1A2), CYP1A2 (gene 1544)
In words: LTEA_HepaRG_CYP1A2: Life Technologies and Expression Analysis (LTEA) Assay for Cytochrome P450 (CYP1A2) using HepaRG (AID 2283479). A digest of the protocol:
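HepaRG, 48 h exposure, top 100 uM, half-log 8-pt, 0.5% DMSO vehicle, duplicates. Readout: TaqMan qRT-PCR of CYP1A2 mRNA, housekeeping-normalized (ACTB/GAPDH/POLR2A). Gain/loss fit relative to DMSO baseline.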

Read-out in test [11]: cysteine-aspartic acid protease (CASP8), CASP8 (gene 841)
As to the kind of experiment: LTEA_HepaRG_CASP8: Life Technologies and Expression Analysis (LTEA) Assay for cysteine-aspartic acid protease (CASP8) using HepaRG (AID 2283480). A digest of the protocol:
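CASP8 transcript measured by TaqMan qRT-PCR with ACTB/GAPDH/POLR2A normalization, after 48 h chemical exposure of HepaRG cells in serum-free induction medium. Eight concentrations, top 100 uM, half-log steps, 0.5% DMSO vehicle; fits in both directions versus DMSO.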

Read-out in test [12]: Cytochrome P450 (CYP2B6), CYP2B6 (gene 1555)
In words: LTEA_HepaRG_CYP2B6: Life Technologies and Expression Analysis (LTEA) Assay for Cytochrome P450 (CYP2B6) using HepaRG (AID 2283481). A digest of the protocol: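 Read-out is CYP2B6 mRNA by TaqMan qRT-PCR, normalized to three housekeeping genes and fitted bidirectionally against 0.5% DMSO baseline. Human HepaRG cells received test chemicals for 48 h, top concentration 100 uM, half-log dilutions.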

Read-out in test [13]: Cytochrome P450 2C19 (Homo sapiens) (UniProt P33261)
In words: LTEA_HepaRG_CYP2C19: Life Technologies and Expression Analysis (LTEA) Assay for CYP2C19 using HepaRG (AID 2283482). A digest of the protocol:
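HepaRG, 48 h chemical exposure, 8-pt half-log series from 100 uM in 0.5% DMSO, duplicates. Readout: CYP2C19 mRNA by TaqMan qRT-PCR, housekeeping-normalized. Bidirectional fit vs DMSO baseline; phenobarbital 1mM as induction control.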

Read-out in test [14]: CYP2C8 (gene 1558)
As to the kind of experiment: LTEA_HepaRG_CYP2C8: Life Technologies and Expression Analysis (LTEA) Assay for CYP2C8 using HepaRG (AID 2283483). A digest of the protocol:
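CYP2C8 expression measured by TaqMan qRT-PCR and normalized to three housekeeping genes. HepaRG cultures were treated for 48 h with an eight-point half-log series topping at 100 uM, vehicle 0.5% DMSO, duplicates; fitted both directions against DMSO.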

Read-out in test [15]: CYP2C9 (gene 1559)
As to the kind of experiment: LTEA_HepaRG_CYP2C9: Life Technologies and Expression Analysis (LTEA) Assay for CYP2C9 using HepaRG (AID 2283484). A digest of the protocol: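 CYP2C9 transcript level, quantified by TaqMan qRT-PCR against three housekeeping genes, was fitted bidirectionally relative to 0.5% DMSO. HepaRG cultures were treated 48 h, in duplicate, at eight half-log concentrations topping at 100 uM.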

Read-out in test [16]: CYP2E1 (gene 1571)
In words: LTEA_HepaRG_CYP2E1: Life Technologies and Expression Analysis (LTEA) Assay for CYP2E1 using HepaRG (AID 2283485). A digest of the protocol: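 Assay uses 48 h exposure of HepaRG hepatic cells, eight concentrations to 100 uM. Expression of CYP2E1 is quantified by TaqMan qRT-PCR with ACTB, GAPDH and POLR2A normalization; curves fitted in both directions relative to vehicle.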

Read-out in test [17]: Cytochrome P450 3A4 (Homo sapiens) (UniProt P08684)
As to the kind of experiment: LTEA_HepaRG_CYP3A4: Life Technologies and Expression Analysis (LTEA) Assay for CYP3A4 using HepaRG (AID 2283487). A digest of the protocol:
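CYP3A4 transcript measured by TaqMan qRT-PCR and normalized to three housekeeping genes after 48 h chemical exposure of human HepaRG cells. Top concentration 100 uM, half-log steps, 0.5% DMSO vehicle; gain or loss fitted against DMSO baseline.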

Read-out in test [18]: DNA damage-inducible transcript 3 (DDIT3), DDIT3 (gene 1649)
As to the kind of experiment: LTEA_HepaRG_DDIT3: Life Technologies and Expression Analysis (LTEA) Assay for DNA damage-inducible transcript 3 (DDIT3) using HepaRG (AID 2283488). A digest of the protocol:
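Eight-point concentration-response (100 uM highest, half-log dilutions) in HepaRG, 48 h, duplicate wells. Endpoint: qRT-PCR mRNA, normalized (ACTB, GAPDH, POLR2A), bidirectional fitting with DMSO as baseline.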

Read-out in test [19]: Pro-epidermal growth factor (Homo sapiens) (UniProt P01133)
In words: LTEA_HepaRG_EGF: Life Technologies and Expression Analysis (LTEA) Assay for Epidermal growth factor (EGF) using HepaRG (AID 2283489). A digest of the protocol:
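qRT-PCR readout of EGF transcript after 48 h chemical exposure of HepaRG cells; eight concentrations from 100 uM down in half-log steps, duplicate wells, 0.5% DMSO vehicle. Bidirectional curve fitting against DMSO baseline.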

Read-out in test [20]: CYP4A11 (gene 1579)
In words: LTEA_HepaRG_CYP4A11: Life Technologies and Expression Analysis (LTEA) Assay for CYP4A11 using HepaRG (AID 2283486). A digest of the protocol: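 CYP4A11 transcript levels were quantified by TaqMan qRT-PCR after HepaRG human liver cells were treated for 48 hours with test chemicals (top 100 uM, half-log dilutions, 0.5% DMSO). Gain or loss of signal was fitted relative to DMSO.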

Structures are written as SMILES. Activity calls are given as the source filed them. How the source made its calls: active means hit-call score of the fitted dose curve at least 0.9, where 1 is the maximum; inactive means score below 0.9.

Chain of Cytochrome P450 2C19 (Homo sapiens) (P33261 whole entry, looked up): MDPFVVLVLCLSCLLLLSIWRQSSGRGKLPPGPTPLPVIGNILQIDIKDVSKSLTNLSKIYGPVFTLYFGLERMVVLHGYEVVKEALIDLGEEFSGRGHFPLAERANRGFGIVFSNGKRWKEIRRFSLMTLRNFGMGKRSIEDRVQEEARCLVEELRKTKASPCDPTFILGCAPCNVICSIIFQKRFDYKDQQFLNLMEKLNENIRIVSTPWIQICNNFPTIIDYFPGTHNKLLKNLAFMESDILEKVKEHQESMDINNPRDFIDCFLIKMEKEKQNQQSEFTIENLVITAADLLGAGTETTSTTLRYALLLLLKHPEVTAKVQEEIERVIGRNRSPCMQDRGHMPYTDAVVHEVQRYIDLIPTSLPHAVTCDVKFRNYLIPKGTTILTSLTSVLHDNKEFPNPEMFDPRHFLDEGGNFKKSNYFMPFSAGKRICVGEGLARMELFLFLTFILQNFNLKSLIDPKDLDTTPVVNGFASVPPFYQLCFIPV
Chain of Caspase-3 (Homo sapiens) (P42574 whole entry, looked up): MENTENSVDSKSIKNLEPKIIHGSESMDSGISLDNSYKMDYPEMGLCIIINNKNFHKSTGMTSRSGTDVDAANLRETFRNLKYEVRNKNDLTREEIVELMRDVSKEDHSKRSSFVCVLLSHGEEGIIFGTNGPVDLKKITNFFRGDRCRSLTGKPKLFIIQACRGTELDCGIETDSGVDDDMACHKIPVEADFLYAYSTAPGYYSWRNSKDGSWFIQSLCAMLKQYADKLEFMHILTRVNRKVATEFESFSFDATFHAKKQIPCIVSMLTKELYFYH
Chain of Apoptosis regulator Bcl-2 (Homo sapiens) (P10415 whole entry, looked up): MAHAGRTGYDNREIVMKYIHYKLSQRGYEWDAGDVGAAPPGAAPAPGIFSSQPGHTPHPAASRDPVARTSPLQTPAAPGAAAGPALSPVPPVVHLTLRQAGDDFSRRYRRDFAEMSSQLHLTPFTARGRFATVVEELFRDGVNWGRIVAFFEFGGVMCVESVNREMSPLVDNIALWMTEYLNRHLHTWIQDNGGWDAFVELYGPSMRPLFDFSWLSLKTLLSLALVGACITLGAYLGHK
Chain of Cytochrome P450 3A4 (Homo sapiens) (P08684 whole entry, looked up): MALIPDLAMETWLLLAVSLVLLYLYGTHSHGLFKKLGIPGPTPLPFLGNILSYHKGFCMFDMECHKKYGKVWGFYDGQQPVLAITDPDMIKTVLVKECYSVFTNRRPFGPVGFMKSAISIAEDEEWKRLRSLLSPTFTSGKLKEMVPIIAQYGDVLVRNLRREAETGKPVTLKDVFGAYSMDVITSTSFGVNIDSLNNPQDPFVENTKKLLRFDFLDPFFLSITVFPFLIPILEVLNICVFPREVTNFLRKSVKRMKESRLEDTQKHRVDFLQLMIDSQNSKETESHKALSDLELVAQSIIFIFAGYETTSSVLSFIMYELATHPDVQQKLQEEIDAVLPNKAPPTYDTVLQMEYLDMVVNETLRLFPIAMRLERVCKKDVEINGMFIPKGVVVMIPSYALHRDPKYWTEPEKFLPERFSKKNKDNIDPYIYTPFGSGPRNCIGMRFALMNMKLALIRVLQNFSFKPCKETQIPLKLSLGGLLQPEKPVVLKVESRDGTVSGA

With `CCc1cc(C2=C(C(=O)O)N(c3ccccc3C(F)(F)F)S(=O)(=O)c3ccccc32)cc2c1OCO2`, the AC50 in test [1] is 50 µM (active); in test [3], 65 µM (active); in test [5] it was 77.2 µM (active); in test [6] it was 79.9 µM (active); in test [12], 90.5 µM (active); in [13] it was 91.9 µM (active). Besides, the AC50 in test [14] is 91.7 µM (active); in [15] it was 86.1 µM (active); in [16], 56.8 µM (active); in test [17], 679 nM (active); in [18] it was 82.1 µM (active). Moreover, the call in test [2], in test [4], in [7], in test [8], in test [9] and in test [10] was inactive. Besides, the result in [11] and in test [19] was inactive.

In the case of `O=C(O)CN(CC(=O)O)CC(=O)O`, the result in test [1], in [2], in test [3], in [4], in test [5] and in [6] was inactive. Also, the result in test [7], in [8], in test [9], in [11], in [12] and in [13] was inactive. Moreover, the result in [14], in test [15], in test [16], in test [20], in test [18] and in test [19] was inactive. In test [10], the AC50 was 45.8 µM (active).

For the molecule `C=CCc1ccc(OC)c(OC)c1`, the result in test [1], in test [2], in test [3], in [4], in [5] and in [6] was inactive. Besides, the result in test [8], in [9], in test [10], in test [11], in [13] and in [14] was inactive. In addition, the result in [15], in test [16], in [20] and in [19] was inactive. The AC50 in test [7] was 9.92 µM (active); in [12], 2.13 µM (active).

With `CC(=O)OC1CC(C)OC(C)O1` (stereo not given), the result in test [1], in [2], in test [3], in test [4], in [5] and in test [6] was inactive. Further, the call in [7], in [8], in test [9], in test [11], in [12] and in test [13] was inactive. In addition, the call in test [14], in test [15], in test [16], in test [17], in [18] and in [19] was inactive. In addition, in test [10], the AC50 is 50 µM (active).
